Results on 15 molecules are retold here after PubChem BioAssay.

Structures are written as SMILES. Active and inactive are the calls of the source.

A short description of assay [1]: A549 cell viability effects, profiling panel, calcein-AM fluorescence, 48 h, basal (AID 1162). To be noted: higher = more signal.
The nature of assay [2]: adipocyte viability effects, profiling panel, cell-based, 3T3-L1 adipocytes, calcein-AM fluorescence, 48 h, basal (AID 1163). To be noted: 3T3-L1 adipocytes viability, higher = more signal.
The nature of assay [3]: HepG2 cell viability effects, profiling panel, calcein-AM fluorescence, 48 h, basal (AID 1164). To be noted: higher = more signal.
Assay [4] is described as follows: MM1S cell viability effects, profiling panel, calcein-AM fluorescence, 48 h, basal (AID 1165).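 Further: viability of MM1S multiple myeloma cells under basal unstimulated conditions.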 The settings on record: higher = more signal.
Assay [5] can be described thus: basal RPMI8226 viability, no added stimulus, profiling panel, cell-based, calcein-AM fluorescence, 48 h, PK04 Diversity Set (AID 1166).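 Further: cells grown under basal conditions without added stimulus.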 To be noted: RPMI8226 myeloma viability, higher = more signal.
Assay [6] in a line: basal HepG2 mitochondrial membrane potential changes, profiling panel, cell-based, JC-1 fluorescence, 24 h, 100 nL compound (AID 1167). The settings on record: higher = more signal.
Assay [7] in a line: basal 3T3-L1 adipocyte mitochondrial potential changes, profiling panel, cell-based, JC-1 fluorescence, 3T3-L1 adipocytes, 24 h, 100 nL compound (AID 1168). To be noted: JC-1 mitochondrial fluorescence, higher = more signal, called active from +8 up or from −8 down.
The nature of assay [8]: basal RPMI8226 mitochondrial membrane potential changes, profiling panel, cell-based, JC-1 fluorescence, 24 h, 100 nL compound (AID 1169). The settings on record: RPMI8226 myeloma, JC-1 mitochondrial potential fluorescence, higher = more signal.
A short description of assay [9]: basal MM1S mitochondrial membrane potential changes, profiling panel, cell-based, JC-1 fluorescence, 24 h, 100 nL compound (AID 1170). The settings on record: higher = more signal.
Assay [10] can be described thus: A549 lung cancer cell viability effects, profiling panel, resazurin fluorescence, 24 h, PK04 Diversity Set (AID 1171). The settings on record: higher = more signal, called active from +8 up or from −8 down. On the technique in general: The colour change of resazurin is a common sign of viable cells or microbes.
Further: test concentration not given here.

In the case of `CC(=O)Nc1cc(Br)ccc1C(=O)NCc1ccccc1`, the z-score in assay [1] is -0.196; in assay [2] it was 0.814; in [3], -0.0731; in [4], -0.0267; in assay [5], 0.0237; in [6] it was -0.56. For the same molecule, the z-score in [7] is -0.907 (inactive); in [8] it was 0.782; in assay [9] it was 1.25; in assay [10] it was 0.14 (inactive).
For `CC(C)NC(=O)[C@@H]1c2ccccc2C(=O)N(C(C)C)[C@H]1c1ccc(CO)cc1`, the z-score in assay [1] was 0.772; in assay [2], 0.0383; in assay [3] it was 1.8; in assay [4] it was 0.333; in [5], 0.947; in assay [6], 1.59. For the same molecule, the z-score in assay [7] is -0.423 (inactive); in assay [8] it was -0.104; in [9], -0.952; in assay [10] it was 0.842 (inactive).
`CN(C)C(=O)[C@]1(Cc2ccccc2)N=C(c2ccc(OCCCO)cc2)O[C@@H]1c1ccccc1N=[N+]=[N-]`: the z-score in [1] was -0.279; in assay [2] it was -0.336; in assay [3] it was -0.987; in assay [4], -3.2; in [5] it was -4.26; in assay [6] it was 1.43. The z-score in assay [7] is 2.9 (inactive); in [8], -1.18; in assay [9], -2.37; in assay [10], -1.75 (inactive).
With `COC(=O)[C@]1(CCC(=O)OC(C)(C)C)N=C(c2ccc(OCCCO)cc2)O[C@@H]1c1ccccc1`, the z-score in assay [1] was -1.32; in [2] it was 0.899; in assay [3] it was -1.08; in assay [4], -3.43; in assay [5], -3.1; in assay [6], -2.23. The z-score in assay [7] was -0.205 (inactive); in assay [8], -0.734; in assay [9], 0.903; in [10] it was -1.99 (inactive).
On to `C[N+](C)(C)CCCCCCNC(=O)[C@H]1C[C@H]2C(=O)N[C@@H](Cc3ccccc3)C(=O)N2[C@H]1c1cccc(OCCO)c1`, for which the z-score in [1] is -0.344; in [2], -1.04; in assay [3], -0.695; in assay [4], 0.245; in assay [5], 0.517; in [6] it was -1.25. Further, the z-score in [7] is -0.371 (inactive); in assay [8], -0.186; in assay [9] it was -0.545; in [10] it was 0.568 (inactive).
Regarding `C=CC[C@]1(C(N)=O)N=C(c2ccc(OCCCO)cc2)O[C@H]1c1ccccc1`, the z-score was 0.354 in [1]; 0.464 in assay [2]; -0.717 in assay [3]; -0.519 in assay [4]; -0.111 in assay [5]; -0.579 in [6]. In addition, the z-score is -1.09 (inactive) in assay [7], -0.414 in assay [8], 0.13 in [9] and -0.0187 (inactive) in assay [10].
Take `COCCCNC(=O)[C@]1(Cc2ccccc2)N=C(c2ccc(OCCCO)cc2)O[C@@H]1c1ccccc1CN=[N+]=[N-]`: the z-score is 1.16 in assay [1]; 0.52 in assay [2]; 1.57 in assay [3]; -0.488 in [4]; -2.52 in assay [5]; 2.15 in assay [6]. Moreover, the z-score is -0.0892 (inactive) in assay [7], -0.985 in assay [8], -0.712 in assay [9] and -1.43 (inactive) in [10].
`COc1ccc([Si](C)(C)[C@@H]2[C@@H](CC(=O)N3Cc4ccccc4C[C@H]3CO)O[C@]3(C(=O)N(Cc4cccc(N5CCC5=O)c4)c4ccccc43)[C@H]2C)cc1`: the z-score is -0.598 in assay [1]; 0.832 in assay [2]; -0.16 in assay [3]; -2.1 in assay [4]; -2.55 in assay [5]; -0.372 in assay [6]. Moreover, the z-score in assay [7] was 1.33 (inactive); in assay [8], -0.755; in [9] it was -1.16; in assay [10], -1.38 (inactive).
Consider `NC(=O)[C@@H]1[C@H]2C(=O)O[C@H](c3ccccc3)[C@H](c3ccccc3)N2[C@H](c2ccc(O)cc2)[C@@]12C(=O)Nc1ccc(C#CC3=CCCCC3)cc12`, for which the z-score in assay [1] was -1.42; in assay [2], -0.0881; in [3] it was -5.06; in assay [4], -3.27; in assay [5], -4.17; in [6], -3.59. Also, the z-score in assay [7] is -1.58 (inactive); in [8] it was -0.88; in assay [9], -1.94; in assay [10] it was -0.274 (inactive).
As for `CC(c1ccccc1)C(O)C1C=CC2C(=O)N(C)C(=O)C2N1NC(=O)OC(C)(C)C` (stereo not given), the z-score is -0.431 in assay [1]; 0.173 in assay [2]; -0.527 in [3]; -0.391 in [4]; -0.347 in [5]; -0.741 in [6]. In addition, the z-score in [7] was -0.439 (inactive); in [8], -0.104; in assay [9], 0.772; in assay [10], 0.866 (inactive).
In the case of `O=C1C2C=CC(C(O)c3ccc4c(c3)OCO4)N(Nc3ccc([N+](=O)[O-])cc3)C2C(=O)N1c1ccccc1` (stereo not given), the z-score in assay [1] is -0.649; in assay [2], -1.09; in [3], 0.199; in assay [4], 0.259; in assay [5], -0.169; in [6] it was -0.941. The z-score is -0.856 (inactive) in [7], 0.575 in [8], -0.77 in assay [9] and -0.0894 (inactive) in assay [10].
Turning to `CN1C(=O)C2C=CC(C(O)c3c(F)cccc3Cl)N(NC(=O)OC(C)(C)C)C2C1=O` (stereo not given), the z-score is -0.646 in assay [1]; -0.204 in assay [2]; -0.482 in [3]; -0.208 in [4]; -1.64 in assay [5]; -1.25 in assay [6]. In addition, the z-score in assay [7] was -0.555 (inactive); in [8], -0.715; in [9] it was 0.925; in assay [10], 0.143 (inactive).
Turning to `NC(=O)[C@@]1(Cc2ccccc2)N=C(c2ccc(OCCCO)cc2)O[C@H]1c1ccccc1`, the z-score is -0.611 in assay [1]; 0.422 in [2]; -0.373 in assay [3]; -0.13 in [4]; 0.0044 in [5]; -0.576 in [6]. Further, the z-score in [7] is 0.804 (inactive); in assay [8] it was -0.318; in assay [9], 0.577; in assay [10], -0.0671 (inactive).
`COCCOC(=O)N1C(=O)[C@@]2(c3ccccc31)[C@H](C(N)=O)[C@H]1C(=O)O[C@H](c3ccccc3)[C@H](c3ccccc3)N1[C@@H]2c1ccc(O)cc1`: the z-score was 0.75 in [1]; -0.0824 in assay [2]; 1.51 in [3]; 0.84 in [4]; 0.248 in assay [5]; -0.244 in assay [6]. Further, the z-score in assay [7] is 0.571 (inactive); in [8], -0.795; in assay [9], 0.119; in [10] it was -1.37 (inactive).
In the case of `O=C1OCCC=C[C@H]2OC34C=CCN(Cn5nnc6ccccc65)C(=O)[C@H]3N(CCO)C(=O)[C@@H]4C12` (stereo not given in full), the z-score in assay [1] is -0.679; in assay [2], 0.432; in assay [3], -0.556; in assay [4] it was 0.897; in assay [5] it was -1.08; in [6] it was -0.298. Further, the z-score in assay [7] is 0.756 (inactive); in assay [8] it was 0.42; in [9] it was -0.0431; in assay [10], 0.293 (inactive).
